Source: PubChem BioAssay AID1852 (Sanford-Burnham Center for Chemical Genomics, 2009)
Among all 2,500 compounds or so, about 1,100 (44%) were called active.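 Rule for the calls: active = inhibition above 50% at 4 µM in the single-point screen; inactive = inhibition of 50% or less.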 So high a share suggests a set chosen from earlier hits. The list shows a part of the results.

Test: blockers of TNF-a NF-kB luciferase induction – cell-based, HEK293T NF-kB-Luc, luminescence, selectivity assay for NOD1/NOD2 signaling inhibitor project, primary screen (AID 1852)
Conditions: TNF-a induced, 14 h, at 4 µM, active compounds read high

Row | SMILES | inhibition
1 | O=[N+]([O-])c1ccc(N/N=C/c2sc(N3CCOCC3)nc2-c2ccccc2)c(S(=O)(=O)Nc2ccc(Cl)cc2)c1 | 60.9% (active)
2 | N#Cc1c(NC(=O)CSc2ncn[nH]2)sc2c1CCCC2 | 53.4% (active)
3 | O=C(Nc1ccc(-c2cn3ccsc3n2)cc1)c1ccc(F)c(S(=O)(=O)N2CCOCC2)c1 | 30.4% (inactive)
4 | COc1ccc(/C=C2\SC(=S)N(CCCC(=O)NNC(=O)c3ccccc3O)C2=O)cc1 | 35.4% (inactive)
5 | Cc1ccc(NC(=O)c2nc(S(=O)(=O)Cc3ccccc3C)ncc2Cl)cc1C | 5.2% (inactive)
6 | CCC(=O)N1c2ccc(S(=O)(=O)N3CCN(c4ccc([N+](=O)[O-])cc4)CC3)cc2CC1C (stereo unspecified) | 26.6% (inactive)
7 | O=C(N/C(=C/c1ccc([N+](=O)[O-])cc1)C(=O)N1CCOCC1)c1ccco1 | 14% (inactive)
8 | O=C(O)c1cccc(-c2ccc(/C=N/n3cnc4sc5c(c4c3=O)CCCC5)o2)c1 | -30.8% (inactive)
9 | COc1cc(/C=C/c2ccc3cccc(O)c3n2)cc(Br)c1OC | 28.6% (inactive)
10 | CCc1ccc(S(=O)(=O)/N=C2\C=C(Nc3ccc(O)cc3)C(=O)c3ccccc32)cc1 | 106% (active)
11 | COc1ccc(C2(c3ccc(OC)cc3)NC(=O)N(CC(=O)Nc3ccc(C(N)=O)cc3)C2=O)cc1 | 59.3% (active)
12 | Cc1ccc(C(=O)Nc2ccccc2-c2ccccc2)cc1[N+](=O)[O-] | 75.4% (active)
13 | COc1cc([N+](=O)[O-])ccc1-c1ccc(/C=N/NC(=O)c2ccccc2O)o1 | 0.6% (inactive)
14 | O=[N+]([O-])c1ccc(N/N=C/c2sc(N3CCOCC3)nc2-c2ccccc2)c(S(=O)(=O)Nc2ccccc2Cl)c1 | 88.5% (active)
15 | COc1ccccc1/C=C/C(=O)c1c2c(c(C)[nH]c1=O)CCCC2 | 80.6% (active)
16 | CCOc1cc(S(=O)(=O)NCc2ccncc2)ccc1Cl | 48.8% (inactive)
17 | COc1ccc(CCNc2ncnc3sc(C)cc23)cc1OC | 58.6% (active)
18 | NC(=O)c1nsc(C(=O)N(c2ccccc2)C(C(=O)NCc2ccc(F)cc2)c2ccco2)c1N (stereo unspecified) | -11.7% (inactive)
19 | COc1ccccc1NS(=O)(=O)c1cccc(NC(=O)c2sc3ccccc3c2Cl)c1 | 39.2% (inactive)
20 | O=C(N/N=C\c1c(O)ccc2ccccc12)c1ccc(O)cc1 | 69.4% (active)
21 | CCn1cc([N+](=O)[O-])c(C(=O)N2N=C(c3ccc4ccccc4c3)CC2c2cc(Br)ccc2O)n1 (stereo unspecified) | -56.7% (inactive)
22 | Cc1ccc(NC(=O)CC(=O)c2ccc([N+](=O)[O-])cc2)cc1S(=O)(=O)Nc1cccc(Cl)c1 | 15.2% (inactive)
23 | CCOc1ccccc1NC(=O)CSc1nc2nc(-c3cccs3)cc(C(F)(F)F)c2c(=O)[nH]1 | 74.5% (active)

Row | SMILES | inhibition
24 | Cc1ccc(Cc2cnc(N3C(=N)SC(C)C3=O)s2)cc1 (stereo unspecified) | 103% (active)
25 | CC1CCC/C=C/C(=O)c2c(O)cc(O)cc2CC(=O)O1 (stereo unspecified) | 74.9% (active)
26 | S=C(NNc1ccnc2cc(Cl)ccc12)Nc1ccc(Cl)cc1Cl | 43.7% (inactive)
27 | O=C(Nc1ccccc1)C1=C(c2ccccc2)S(=O)(=O)CCS1(=O)=O | 60.9% (active)
28 | CCOC(=O)C1CCN(c2ncnc3c2cnn3-c2ccc(Cl)cc2)CC1 | 36.4% (inactive)
29 | O=C(N/N=C\c1ccc([N+](=O)[O-])s1)C1COc2ccccc2O1 (stereo unspecified) | 17.5% (inactive)
30 | Cn1c(N2CCN(c3ccccn3)CC2)nc2c1c(=O)n(Cc1ccc(Cl)cc1)c(=O)n2C | 17.7% (inactive)
31 | CCOC(=O)N=Nc1c2ccccc2c2nc3no[nH]c3nc12 | 105% (active)
32 | Cc1nc(CN(C)C(=O)c2cc(COc3ccc4ncccc4c3)on2)cs1 | 27.2% (inactive)
33 | O=C(CSc1nnnn1C1CC2CCC1C2)Nc1ccnc2ccccc12 (stereo unspecified) | 54.8% (active)
34 | Cn1cc([N+](=O)[O-])c(C(=O)Nc2cc(Oc3ccccc3)cc([N+](=O)[O-])c2)n1 | 73.2% (active)
35 | O=C(N/N=C/c1ccc([N+](=O)[O-])s1)c1ccccc1Br | 50.8% (active)
36 | c1ccc(-c2csc3ncnc(NCc4ccccn4)c23)cc1 | 13.4% (inactive)
37 | O=C(Nc1ccc(Cl)c(S(=O)(=O)N2CCOCC2)c1)c1ccc(OCC2CCCO2)cc1 (stereo unspecified) | 94.7% (active)
38 | CCOC(=O)c1ccc(NC(=O)c2ccc(CN3CCc4ccccc4C3)cc2)cc1 | 46.3% (inactive)
39 | O=C(CCCn1c(=S)[nH]c2cc3c(cc2c1=O)OCO3)N1CCN(c2ccc(Cl)cc2)CC1 | 35.9% (inactive)
40 | CC(=O)Nc1nnc(S(=O)(=O)N2CCN(c3ccc(Cl)cc3[N+](=O)[O-])CC2)s1 | -2.9% (inactive)
41 | O=C(Nc1ccccn1)c1ccc(-c2ccccc2)cc1 | -197% (inactive)
42 | COc1ccc(CNC(=O)c2cc3c(C)nc4ccccc4c3o2)c(OC)c1 | 62.8% (active)
43 | O=C1C=C(Nc2ccccc2O)c2ccccc2C1=O | 38.6% (inactive)
44 | COc1ccc(OC)c(CCNC(=O)c2ccc3c(=O)[nH]c4c(C(=O)NC(C)C)sc(=S)n4c3c2)c1 | 35.7% (inactive)
45 | COc1ccc(NC(C)=O)cc1S(=O)(=O)Nc1ccc(OCc2ccccc2)cc1 | 33.1% (inactive)
46 | COCCn1c(C)cc(C(=O)CSc2nnc3ccccn23)c1C | 17.3% (inactive)

Row | SMILES | inhibition
47 | N#Cc1ccsc1NC(=O)c1cccc([N+](=O)[O-])c1 | 20.9% (inactive)
48 | Cc1cccc(CN2CCN(C(=O)CCl)CC2)c1 | 36% (inactive)
49 | C/C(=N\NC(=O)c1cc(-c2cccs2)nc2ccccc12)c1ccccn1 | 106% (active)
50 | C/C(=N\NC(=O)c1cc2ccccc2cc1O)c1cc2ccccc2o1 | 105% (active)
51 | Cc1ccc(-c2n[nH]c(=S)n2/N=C/c2ccncc2)cc1 | 4.6% (inactive)
52 | COc1ccc(Br)cc1/C=C/c1ccc2cccc(O)c2n1 | 52.6% (active)
53 | COc1ccc(-n2nc(C#N)c(Cl)cc2=O)cc1 | 59.1% (active)
54 | O=[N+]([O-])c1cccnc1S(=O)(=O)c1ccccc1 | 69.6% (active)
55 | COc1ccc(-c2cncnc2-c2ccc(OC)cc2O)cc1 | 79.8% (active)
56 | Cn1cc(C(=O)CCl)c2ccccc21 | 77.1% (active)
57 | Cc1cccc(CS(=O)(=O)c2ncc(Cl)c(C(=O)Nc3ccc(F)cc3)n2)c1 | 43% (inactive)
58 | CCCCN(c1ccccc1)c1ncnc(N)c1[N+](=O)[O-] | 83.7% (active)
59 | CC(=O)c1ccc(N2CCN(S(=O)(=O)c3ccc4c(c3)CC(C)N4C(=O)C3CC3)CC2)cc1 (stereo unspecified) | 23.2% (inactive)
60 | Cc1csc2ncnc(NC3CCN(Cc4ccccc4)CC3)c12 | 32.1% (inactive)
61 | Cc1ccc(NC(=O)Nc2nnc(-c3ccncc3)s2)cc1C | 43.3% (inactive)
62 | CC1CCN(c2ccc(-c3cccc(NC(=O)C(F)(F)F)c3)nn2)CC1 | -170% (inactive)
63 | COc1ccccc1CNS(=O)(=O)c1ccc2c(c1)N(C(C)=O)CC(C)S2 (stereo unspecified) | 35.3% (inactive)
64 | COc1cccc(N(C(=O)CCl)C(C(=O)NCCc2ccccc2)c2cccs2)c1 (stereo unspecified) | 81.5% (active)
65 | CCCc1cc(=O)n2[nH]cc(-c3ccc(Cl)cc3)c2n1 | 101% (active)
66 | Cc1ccc(C(=O)NC(=S)N(C)C2CCCCC2)cc1Br | 106% (active)
67 | CCN(CC)S(=O)(=O)c1ccc(C(=O)Nc2ccc(Cc3ccncc3)cc2)cc1 | 63% (active)
68 | COC(=O)c1ccc2c(=O)[nH]c(CCl)nc2c1 | 43.1% (inactive)
69 | O=c1cc(-c2ccccc2)nc2cc(-c3ccc(Br)cc3)[nH]n12 | 38.7% (inactive)

Row | SMILES | inhibition
70 | CC1=C(/C=C/C(C)=N\NC(=O)c2ccncc2)C(C)(C)CCC1 | 3.5% (inactive)
71 | CC(C)(C)c1cc(NC(=O)CCl)n(-c2ccccc2)n1 | 52.2% (active)
72 | O=C(Nc1nnc(-c2ccc3c(c2)CCCC3)o1)c1ccc(Cl)cc1Cl | 101% (active)
73 | Cc1sc2nc(SCc3ccc(C(=O)O)cc3)n(Cc3ccco3)c(=O)c2c1C | 74.6% (active)
74 | O=C(c1ccc(S(=O)(=O)c2ccccc2Cl)c([N+](=O)[O-])c1)N1CCN(Cc2ccccc2)CC1 | 56.1% (active)
75 | O=C(Nc1nc(-c2ccccc2)cs1)c1ccccc1NS(=O)(=O)c1ccc(F)cc1 | 91.5% (active)
76 | COc1ccc(NS(=O)(=O)c2ccc(N/N=C(\C)c3ccncc3)c([N+](=O)[O-])c2)cc1 | 51.9% (active)
77 | CCS(=O)(=O)c1nnnn1-c1ccccc1S(C)(=O)=O | 43.2% (inactive)
78 | O=C(Nc1ccc(S(=O)(=O)N2CCOCC2)cc1)c1ccc(CN2CCc3ccccc3C2)cc1 | 65.5% (active)
79 | CC(Sc1nnc2c(n1)[nH]c1ccccc12)C(=O)N(C)C1CCCCC1 (stereo unspecified) | 32.3% (inactive)
80 | COc1cc(/C=N/NC(=O)c2cc3c(ccc4ccccc43)o2)cc(OC)c1O | 36.5% (inactive)
81 | CNc1nc(-c2ccc3c(c2)CCN3S(=O)(=O)c2ccccc2)c(C)s1 | 79.2% (active)
82 | Cn1c(=O)c(C(=O)CCl)c(N)n(Cc2ccccc2)c1=O | 72.4% (active)
83 | Cc1ccc(S(=O)(=O)/C(=C/Cl)NC(=O)c2ccccc2)cc1 | 11.6% (inactive)
84 | Nc1ccc(S(=O)(=O)Nc2nccc(/C=C/c3cccc(Br)c3)n2)cc1 | 36.8% (inactive)
85 | CC1CCc2c(sc(NC(=O)c3cccs3)c2C(=O)O)C1 (stereo unspecified) | -35.7% (inactive)
86 | NC(=O)c1c(NC(=O)C(=O)N2CCOCC2)sc2c1CCCC2 | 29.8% (inactive)
87 | O=C(/C=C/c1ccc2c(c1)OCO2)Nc1nc(-c2ccccc2)cs1 | 103% (active)
88 | CC(=O)c1ccc(N2CCN(C(=S)Nc3ccc(Oc4ccccc4)cc3)CC2)cc1 | 41.5% (inactive)
89 | Cc1nc([N+](=O)[O-])c(Br)n1Cc1ccccc1 | 22.9% (inactive)
90 | CCOC(=O)c1ccc(NC(=O)c2ccc(C)c(S(=O)(=O)N3CCOCC3)c2)cc1 | 47.7% (inactive)
91 | COc1cc(C(=O)Nc2ccc(-c3nc4cc(C)ccc4o3)c(O)c2)cc(OC)c1OC | 13.8% (inactive)
